# Source: PubChem BioAssay
# Sampled rows, rich in hits. Any-hit rate of the full collection: about 11%.
# hNpr1 antagonist: Natriuretic polypeptide receptor (hNpr1) antagonism - Primary qHTS; HEK293 hNpr1 GloSensor cGMP, ANP-stimulated luminescence; 1.6% of 76,000 active; Atrial natriuretic peptide receptor 1 (Homo sapiens), P16066; AID 1347048, 2019; Potency, µM (titrated, usually from 46.3 µM), for the others: top-dose activity change, negative = inhibition, hits mostly inhibitors; calls by dose curve; note: nearly all actives have a fitted effect of over 60% in size
#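 Compound pre-incubated 30 min at room temperature on GloSensor-loaded HEK293 cells stably carrying hNpr1 and the pGS-40F cGMP biosensor. Stimulation uses hNppA at 0.1 nM final; luminescence is taken at baseline and 20 min post-agonist.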
# FLuc inh: Firefly luciferase inhibition profiling of diverse chemical library using quantitative high-throughput screening | Potency, µM (series often up to 115 µM), actives largely listed as inhibitors | purified P. pyralis luciferase, luminescence, biochemical | 2.5% of 76,000 active; note: nearly all actives have a fitted effect of over 65% in size
# Target sequence (P08659 whole entry, looked up): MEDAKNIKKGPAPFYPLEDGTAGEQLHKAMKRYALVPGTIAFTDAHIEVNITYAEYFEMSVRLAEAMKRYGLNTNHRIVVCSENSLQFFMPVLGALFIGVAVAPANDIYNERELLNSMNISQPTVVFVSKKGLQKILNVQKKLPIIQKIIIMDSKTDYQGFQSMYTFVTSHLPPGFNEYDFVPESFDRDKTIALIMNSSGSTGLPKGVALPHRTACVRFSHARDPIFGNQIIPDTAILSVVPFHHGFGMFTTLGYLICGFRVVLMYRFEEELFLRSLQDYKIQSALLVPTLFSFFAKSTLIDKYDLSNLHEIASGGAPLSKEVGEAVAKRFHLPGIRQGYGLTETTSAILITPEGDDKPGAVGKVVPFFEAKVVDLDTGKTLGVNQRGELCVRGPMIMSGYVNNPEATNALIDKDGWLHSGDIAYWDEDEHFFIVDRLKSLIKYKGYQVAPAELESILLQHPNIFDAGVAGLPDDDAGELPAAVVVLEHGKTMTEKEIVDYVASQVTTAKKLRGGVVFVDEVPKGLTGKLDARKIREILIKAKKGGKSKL
#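 Luminescence read by CCD imaging after purified firefly luciferase (10nM final) was added to substrate buffer holding 10uM D-luciferin and 10uM ATP, pH 7.5, pre-dosed with compound.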
# HEK cytotox: Cytotoxic Profiling in HEK 293 Cell Line of Diverse Libraries Using Quantitative High-Throughput Screening | HEK 293 viability, ATP luminescence (CellTiter-Glo), 48-72 h | Potency, µM (doses to about 115 µM), for the others: at the top dose activity change, negative = cytotoxicity, hits mostly inhibitors | 6.6% of 94,000 active; note: nearly all actives have a fitted effect of over 60% in size
#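 ATP-coupled CellTiter-Glo luminescence served as viability read-out, recorded 10 min after reagent addition at room temperature. HEK 293 cells, 250 cells/well, had been incubated with pintool-transferred compound for 48 or 72 hr at 37 degree Celsius.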
# NIH3T3 tox: Cytotoxic Profiling in NIH 3T3 Cell Line of Diverse Libraries Using Quantitative High-Throughput Screening | NIH 3T3 viability, CellTiter-Glo ATP luminescence, 48-72 h | Potency, µM (doses to about 96.7 µM), for the others: at the top dose activity change, negative = cytotoxicity, usual class: inhibitors | 4.3% of 94,000 active | AID 1345082, 2018; note: nearly all actives have a fitted effect of over 55% in size
#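 Mouse fibroblast NIH 3T3 cells, 400 per well, received compound via pintool and were incubated for 48 or 72 hr prior to CellTiter-Glo ATP luminescence measurement.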
# Numbers without * were called inactive; i = inactive; ? = inconclusive; nt = no result shown; [ ] = remark or other dose. Unless noted, calls come from the whole dose curve; as a rule, active = well fitted curve in the direction sought with a large enough effect; inconclusive = small, poorly fitted or top-dose-only effect, or another doubt; inactive = no such curve, though single readings can be large; an effect the other way counts as inactive or inconclusive. % is set by controls: 0 for no effect and ±100 for the full control effect; potency is the fitted concentration of half-maximal effect.
SMILES,hNpr1 antagonist,FLuc inh,HEK cytotox,NIH3T3 tox
COCc1nc(-c2ccc(OC3CCN(C(=O)Cc4c[nH]c5ccccc45)C3)cc2)no1 (stereo not drawn),?,i,35.5µM*,?
Cc1ccc(Nc2ccnc(N3CCC(NC(=O)c4ccccc4Cl)CC3)n2)cc1,nt,nt,44.7µM*,39.8µM*
CN(C)C[C@@H]1CN(Cc2ccncc2)C[C@H]1NC(=O)c1ccoc1,4.1%,i,-18.1%,-11.9%
Cn1ncc2c(C(=O)NCc3cccc(F)c3)cc(-c3ccc(C(F)(F)F)cc3)nc21,nt,nt,39.8µM*,-28.9%
O=C(NCCc1ccccc1)C1CCCN(Cc2cccc(-c3ccsc3)c2)C1 (stereo not drawn),nt,nt,?,39.8µM*
O=C1CC(c2ccccc2)N(Cc2ccncc2)CCCN(C(=O)C2CCOCC2)CCN1 (stereo not drawn),2.7%,i,i,2.3%
COc1ccc(CCCN2C(=O)O[C@@H]3CN(C4CCOCC4)C[C@@H]32)cc1,-0.4%,i,6.1%,3.9%
Cc1ccc(OCC(=O)N2CCC(Cc3n[nH]c(C)n3)CC2)cc1,-2.7%,i,-15.5%,-1.7%
CCS(=O)(=O)c1ccc2oc([C@H]3CCN(C4CCCCC4)C3)nc2c1,-2.5%[70.6 µM],i,-20.5%[172 µM],-12.1%[138 µM]
O=C(Cn1cccc1-c1nc(-c2ccccc2)no1)Nc1cccc(Cl)c1,-4.9%,i,2.5%,-10.7%
COCCNC(=O)[C@@H]1C[C@H](Oc2cccnc2)CN1S(=O)(=O)c1cccnc1,2.2%,i,-5.9%,i
CCc1cc(NCCc2nc(C)cs2)n2nccc2n1,-1.5%,i,0.6%,-11.3%
Cc1ccc(-n2nc(C)c([C@@H]3C=C[C@@H](NC(=O)CC(C)(C)CC(=O)O)C3)c2C)cc1Cl,-7.5%,i,-18.6%,?
CC(NC(=O)c1noc(-c2ccc(F)cc2)n1)c1ccccc1 (stereo not drawn),-11.7%,i,-31.3%,-18.0%
O=C(NCc1cccc(F)c1)c1nc2c(o1)CCN(Cc1cccc(F)c1F)CC2,?,i,50.1µM*,44.7µM*
NC(=O)c1cccc(-c2ncc3c(n2)OCCN(c2ccccc2)C3=O)c1,0.6%[70.6 µM],44.7µM*,?,?
Cc1ccc(-c2cc(C(=O)NCc3ccc(C(F)(F)F)cc3)c3cnn(C)c3n2)c(C)c1,nt,nt,35.5µM*,?
CCCCOc1ccc(-c2nc(C3CC(=O)N(C4CCCCC4)C3)no2)cc1 (stereo not drawn),?,i,44.7µM*,31.6µM*
Cn1ncc2c(C(=O)NCc3ccc(F)cc3)cc(-c3ccc(Cl)nc3)nc21,nt,nt,39.8µM*,?
COCCOc1cc(C)c2c(c1C)C[C@H]([C@H](C)C(=O)NC1CCCC1)CC2,-0.5%[70.6 µM],i,?,?
COc1ccc(CCNC(=O)C2CCCN(Cc3cccc(-c4ccc(F)cc4F)c3)C2)cc1 (stereo not drawn),nt,nt,10µM*,?
c1ccc(-c2noc(-c3cncnc3N3CCSCC3)n2)cc1,-7.2%,?,44.7µM*,-15.1%
Cc1ccc(S(=O)(=O)N(C)C2CCCc3ccccc32)cc1 (stereo not drawn),-9.4%[70.6 µM],i,89.1µM*,?
O=C(Cc1c[nH]c2ncc(-c3ccccc3)cc12)N1CC[S+](=O)([O-])CC1,-0.4%[70.6 µM],?,-0.9%[172 µM],?
COc1ccc(F)cc1-c1ccc(CN2CCC(NC(=O)c3ccc(C(F)(F)F)cc3)C2)cc1 (stereo not drawn),nt,nt,20µM*,?
SMILES,hNpr1 antagonist,FLuc inh,HEK cytotox,NIH3T3 tox
O=C(CCc1nnn2c1CN(C(=O)NC1CCCC1)CC2)N1CCOCC1,-10.3%,i,-5.2%,-10.9%
COc1ccc(C(=O)N[C@@H]2CCC[C@@H]2C(=O)N2CCN(c3ccccc3F)CC2)cc1,-1.3%,i,i,i
COc1ccc2nc([C@H]3CCN(C4CCCCC4)C3)[nH]c2c1,?,14.1µM*,?,?
CC(C)(C)c1ccc(-c2cc(C[C@H]3CNCC[C@H]3CC(=O)NCc3cccnc3)no2)cc1,7.0%,i,?,20µM*
CC(C)(C)c1ccc(C(=O)Nc2nc3c(s2)C[C@@H]2[C@](C)(CO)[C@H](O)CC[C@@]2(C)[C@@H]3CC(=O)N2CCOCC2)cc1,-3.3%,i,?,35.5µM*
O=C(CSc1ccccn1)N1CCn2nc(C(O)c3ccccc3)cc2C1 (stereo not drawn),2.2%,i,i,-9.9%
O=C1OC[C@@H]2CCN(C3COC3)Cc3ccc(F)cc3N12,4.8%[70.6 µM],i,-3.1%[230 µM],i
COc1ccc(C(=O)N2CCC3(CC2)CCN(Cc2cccs2)c2ccccc2O3)cc1,7.3%,i,39.8µM*,?
Cn1ncc2c(C(=O)NCC(F)(F)F)cc(-c3ccc(Cl)nc3)nc21,nt,nt,0.4%,-17.7%
CCOC(=O)c1ccc(NC(=O)c2ccc3c(c2)N(CC)C2CCCCN2C3=O)cc1 (stereo not drawn),-24.6%,i,35.5µM*,?
Cn1ncc2c(C(=O)Nc3cccc(Cl)c3)cc(-c3cccc(F)c3)nc21,nt,nt,35.5µM*,?
Cc1ccccc1CC(=O)N1CCCN(c2cc(-c3ccc(Cl)cc3)[nH]n2)CC1,0.0%,i,?,?
COc1ccc2[nH]c(=O)c(CCC(=O)NCCN3CCCCCC3)cc2c1,-4.6%,i,0.7%,-6.4%
Cc1ccc(C(=O)N2CC[C@H]3NC(=O)N(c4ccc(F)cc4)C(=O)[C@H]32)cc1,8.7%[70.6 µM],i,-4.5%[172 µM],i
CC1(C)[C@H](Cc2cc(CCO)on2)C[C@@H]1NC1CCC1,2.3%[70.6 µM],i,-27.5%[230 µM],4.6%[230 µM]
CCC1CN(C(=O)c2ccc3nc[nH]c3c2)CCC(=O)N1Cc1ccccc1 (stereo not drawn),-10.2%,i,-29.2%,-25.4%
Cc1cc(C)n(CC(=O)N[C@@H]2CN(Cc3cccnc3)C[C@H]2CN(C)C)n1,6.0%,i,0.3%,-6.3%
CC(=O)N1CCCN(c2cc(Cl)nc3ccnn23)CC1,31.4%[70.6 µM],i,-21.5%[172 µM],-19.1%[138 µM]
CSCC(=O)N[C@H]1CCN2C(=O)N(c3ccc(C(C)C)cc3)C(=O)[C@@H]2C1,-0.9%[70.6 µM],31.6µM*,-11.6%[172 µM],-28.8%[174 µM]
O=C1NC(=NC2CCCCC2)C2(CCN(Cc3ccccc3)CC2)N1c1cccnc1,nt,nt,2.7%,-0.9%
N#Cc1cccc(C(=O)NC2CCN(c3cc(-c4ccc(F)cc4)[nH]n3)C2)c1 (stereo not drawn),-11.3%,i,44.7µM*,?
CCc1nc2c(c(-c3ccc(Cl)cc3)n1)CN(Cc1cccc(OC)c1)CC2,7.0%,i,?,12.6µM*
Cc1cc(C)c(S(=O)(=O)N2CCCC(Cn3cc(CO)nn3)C2)c(C)c1 (stereo not drawn),11.7%,i,-22.3%,-27.5%
